Experimental data from PubChem BioAssay AID2129 (The Scripps Research Institute Molecular Screening Center, 2009).
The campaign covered roughly 320,000 compounds. About 2,200 (0.69%) were called active. The sample holds actives, similar compounds and a random draw of the others, so the mix is not that of the screen.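 The calls were made as follows: active = inhibition above the mean of all tested compounds plus 3 SD, cutoff set per campaign (cut at about 30% in these data); inactive = the rest.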

These compounds were tested against Bcl-2-like protein 1 (Homo sapiens) (UniProt Q07817) (assay: inhibitors of human Bcl-xL, primary screen, biochemical, fluorescence polarization, HTS (AID 2129;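 also: 0% = DMSO wells and 100% = unlabeled Bim-BH3 peptide competitor; inhibitors lower millipolarization by displacing the labeled peptide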)). Conditions: GST-Bcl-xL / FITC-Bim BH3 peptide fluorescence polarization; at 10.9 µM; hits give high values.
Bcl-2-like protein 1 (Homo sapiens), sequence (Q07817 whole entry, looked up): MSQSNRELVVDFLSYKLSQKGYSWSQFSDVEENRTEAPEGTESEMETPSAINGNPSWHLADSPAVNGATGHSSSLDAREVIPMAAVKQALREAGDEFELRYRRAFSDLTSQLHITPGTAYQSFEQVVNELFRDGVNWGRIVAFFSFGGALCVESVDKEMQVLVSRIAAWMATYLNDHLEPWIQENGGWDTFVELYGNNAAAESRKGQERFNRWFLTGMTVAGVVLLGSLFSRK

SMILES	inhibition
COc1ccc(-c2nc(CS(=O)CC(=O)NCc3ccccc3)c(C)o2)cc1OC (stereo not given)	4.97% (inactive)
COc1ccc(Cc2nnc(SCC(=O)c3cccc([N+](=O)[O-])c3)n2C)cc1	3.55% (inactive)
CCN(c1ccc2c(c1)OCO2)S(=O)(=O)c1cc(Br)cc2c1N(C(=O)C1CC1)CC2	34% (active)
NS(=O)(=O)c1ccc(NC(=O)COC(=O)c2cc3ccccc3oc2=O)cc1	3.99% (inactive)
CNC(=O)c1cccc2nc3ccccc3nc12	8.33% (inactive)
Cc1ccc(SCC(=O)c2cc(C)c(OC(=S)N(C)C)c(C)c2)cc1	-0.01% (inactive)
CCCCCCCC1(C)NC(=O)N(CC(=O)Nc2cc(C)on2)C1=O (stereo not given)	3.89% (inactive)
Cc1cccc(Nc2nc(NCCO)nc(N3CCCC3)n2)c1	-0.55% (inactive)
CC(=O)C1=C(C)NC(C)=C(C(C)=O)C1c1cn(-c2ccccc2)nc1-c1cccs1	-1.97% (inactive)
Cc1ccsc1CNn1cnnc1SCc1ccccc1F	-10.8% (inactive)
CC(C)(C)c1cc2cccnc2n1Cc1cccc(F)c1	7.39% (inactive)
Cc1cc2c(C)nc(N/N=C/c3ccccc3)nc2o1	2.89% (inactive)
COCCn1c(N)c(NCc2ccccc2)c(=O)[nH]c1=O	64.6% (active)
CCOC(=O)C1=C(O)/C(=C/c2cc(C)n(-c3ccccc3)c2C)N=C1C	35.6% (active)
CN(c1ccc(OCC(=O)O)cc1)S(=O)(=O)c1ccc2ccccc2c1	4.89% (inactive)
Cc1nc([N+](=O)[O-])c(NCCCO)n1Cc1ccccc1	8.64% (inactive)
CN(C)c1ccc(Nc2c3c4c(cccc4n(C)c2=O)C(=O)c2ccccc2-3)cc1	54.3% (active)
COCCNc1nc2nonc2nc1N(C)Cc1ccc(C)cc1	0.5% (inactive)
Cc1c(C(=O)NC2CCCCC2)oc2ccccc12	-0.72% (inactive)
Cc1sc(NC(=O)c2ccc3ncsc3c2)c(C(N)=O)c1C	4.75% (inactive)
COc1ccccc1CNS(=O)(=O)c1ccc2c(c1)NC(=O)CS2	-2.44% (inactive)
Cn1cnnc1SCc1nnc(-c2ccccc2Br)o1	2.35% (inactive)
Clc1ccccc1CSc1nnc(-c2ccco2)c(-c2ccco2)n1	37% (active)

SMILES	inhibition
CC(=O)c1ccc(-c2ccc(Cn3c(C)nc4cc(N)c(C)nc43)cc2)cc1	-0.35% (inactive)
C=CCSc1nnc(N2C(=O)C(O)=C(C(=O)c3ccco3)C2c2ccc(F)cc2)s1 (stereo not given)	51.8% (active)
COc1cccc2cc(S(=O)(=O)c3ccc(C)cc3)/c(=N/NS(=O)(=O)c3ccc(C)cc3)oc12	5.22% (inactive)
FC(F)(F)c1cccc(Nc2ncnc3ccccc23)c1	-2.73% (inactive)
C/C(=N\NC(=O)c1ccoc1C)c1ccccc1O	4.04% (inactive)
Cc1ccc(S(=O)(=O)CC(=O)NC(C)c2ccccc2)cc1 (stereo not given)	-0.31% (inactive)
Cc1ccc(NC(=S)NC(=O)c2ccc(-c3ccccc3)cc2)cc1	1.62% (inactive)
COC(=O)c1sc(NC(=S)NC(=O)c2ccc(C)cc2)nc1C	90.6% (active)
COc1ccc(C#Cc2c(-c3ccc(OC)cc3)oc3ccc(-c4ccc5c(c4)OCO5)cc23)cc1	-0.02% (inactive)
CC(C)(C)c1ccc(/C=C2\Oc3c(ccc(O)c3CN3CCN(CCO)CC3)C2=O)cc1	53.5% (active)
O=C(C1CCN(S(=O)(=O)c2ccc(Br)s2)CC1)N1CCN(C2CCCCC2)CC1	3.57% (inactive)
[O-][n+]1c2c(nn1-c1ccc(Cl)c(Cl)c1)-c1nonc1CC2	-0.16% (inactive)
O=C(CCCn1c(SCC(=O)c2ccccc2)nc2ccccc2c1=O)NCC1CCCO1 (stereo not given)	-3.16% (inactive)
CCOC(=O)c1cc2n(c1N)-c1ccccc1C2=O	140% (active)
CCCN1C2=C(C(=O)CCC2)C(c2ccc(O)c(Br)c2)C2=C1CCCC2=O	37.8% (active)
COC/C=C/C1=CC2=CC(=O)C(C)(OC(=O)CCC(=O)OC)C(=O)C2=CO1 (stereo not given)	46.1% (active)
Cc1ccc(C)c(NC(=S)NNC(=S)Nc2ccc(C(C)C)cc2)c1	18% (inactive)
O=C(Cn1nc([N+](=O)[O-])nc1Br)NC1CCCCC1	0.58% (inactive)
CCN(CC)S(=O)(=O)c1ccc(N2CCN(C)CC2)c(NC(=O)Nc2ccccc2F)c1	5.12% (inactive)
CCn1c2c(c3ccc(OC)cc31)CCCC2=O	5.26% (inactive)
COc1ccc(-c2cc(C(=O)N(C)Cc3ccccc3)c3ccccc3n2)cc1	4.34% (inactive)
COc1ccccc1-n1cnc2cc(NS(=O)(=O)c3ccccc3)ccc21	2.73% (inactive)
CC1(C)C=C2[C@H]3CC[C@@H]4[C@@]5(C)CCC(=O)C(C)(C)[C@@H]5CC[C@@]4(C)[C@]3(C)CC[C@@]2(C(=O)O)CC1	5.29% (inactive)

SMILES	inhibition
CC(C)C1N=C2c3ccccc3N=C(SCC(=O)c3ccc(O)c(O)c3)N2C1=O (stereo not given)	13.5% (inactive)
COc1ccc(Nc2cc(Cl)ccc2C(=O)O)cn1	50.8% (active)
CN(C)C(=O)CSc1n[nH]c(-c2ccco2)n1	1.16% (inactive)
O=C(C1=C(O)C(=O)N(Cc2ccccc2)C1c1ccco1)c1ccco1 (stereo not given)	7.06% (inactive)
Cc1ccc(C(=O)NC(=S)Nc2ccccc2C)cc1	2.65% (inactive)
CC(C)(CSc1nncn1/N=C/c1ccco1)NS(=O)(=O)c1ccc(Cl)cc1	4.42% (inactive)
CN1CCc2nc(SC(C(=O)O)c3ccccc3)c(C#N)c(-c3cccs3)c2C1 (stereo not given)	31.4% (active)
CCc1c(-c2ccccc2)nc(N)c(C#N)c1-c1cccs1	6.16% (inactive)
COc1ccc(CCn2c(=N)c(C(=O)NCC3CCCO3)cc3c(=O)n4cccc(C)c4nc32)cc1OC (stereo not given)	1.5% (inactive)
O=c1cc(CO)oc(C(Nc2cccc(C(F)(F)F)c2)c2ccccn2)c1O (stereo not given)	33.9% (active)
Clc1cc(NC2CCCCC2)ncn1	6.31% (inactive)
COc1cc(/C=C/C2=CC(C)(C)NC(=S)N2)cc(OC)c1OC	-3.53% (inactive)
Cc1ccc(CS(=O)(=O)CCC(=O)NCc2ccc(F)cc2)cc1	-0.6% (inactive)
COc1cccc(C2Nc3cccc4cccc(c34)N2)c1	20.6% (inactive)
CNC(=S)NNC(=O)c1oc2nc(-c3ccccc3)cc(-c3ccco3)c2c1N	30.6% (active)
CCOc1ccccc1Nc1ccc2nonc2c1[N+](=O)[O-]	-3.2% (inactive)
COc1ccc2c(c1)CCc1cn3ncc(C#N)c3nc1-2	5.65% (inactive)
O=[N+]([O-])c1c(NCCO)cc(Sc2nc3ccccc3s2)c2nonc12	38.8% (active)
CCOC(=O)c1ccccc1CN1C(=O)c2ccccc2S1(=O)=O	4.12% (inactive)
CCC1CCCCN1C(=O)CSc1nc2c(c(=O)n1C)SC(C)C2 (stereo not given)	2.98% (inactive)
COC(=O)C1=C(O)/C(=C/c2ccc(OCC(=O)Nc3ccccc3)cc2)N=C1C	0.76% (inactive)
COc1ccc(CNC(=O)C2CCN(S(=O)(=O)c3ccc(SC)cc3)CC2)cc1	9.54% (inactive)
CCc1ccccc1NC(=O)NCCN1CCCCC1	5.44% (inactive)

SMILES	inhibition
NC(=O)COC(=O)c1ccc2c(c1)C(=O)N(Cc1ccco1)C2=O	4.63% (inactive)
CC1CCN(C(=O)COC(=O)c2cc(S(=O)(=O)N3CCOCC3)ccc2Cl)CC1	-2.49% (inactive)
COC1=C(N2CCOCC2)C(=O)c2ccccc2C1=O	1.64% (inactive)
COc1ccc(C2C3=C(CCCC3=O)N(CC(=O)O)C3=C2C(=O)CCC3)cc1	7.5% (inactive)
Cc1ccc2[nH]c(C(=O)O)c(NC(=O)c3ccccc3[N+](=O)[O-])c2c1	3.72% (inactive)
CC(C)(C)c1ccc(C(CC(=O)O)NS(=O)(=O)Cc2ccccc2)cc1 (stereo not given)	-2.32% (inactive)
O=[N+]([O-])c1ccc(F)cc1Oc1nc(-c2cccnc2)nc2ccccc12	3.63% (inactive)
CCn1c(SCC(=O)NC2=NCCS2)nnc1C(C)NC(=O)c1ccccc1F (stereo not given)	-1.19% (inactive)
Cn1c(CC(=O)NNC(=O)c2ccccc2F)nc2ccccc21	4.35% (inactive)
O=C(O)c1ccccc1CSc1nc2ccccc2s1	15.6% (inactive)
C[n+]1ccccc1C1CCCC/C1=N\Nc1ccc([N+](=O)[O-])cc1[N+](=O)[O-] (stereo not given)	-14.1% (inactive)
CC(C)c1ccc(N2CC(C(=O)Nc3nccs3)CC2=O)cc1 (stereo not given)	-0.59% (inactive)
O=[N+]([O-])c1ccc(N2CCNCC2)cc1NCc1cccnc1	-23.7% (inactive)
COCCNC(=O)Nc1ccc2nc(-c3ccco3)c(-c3ccco3)nc2c1	120% (active)
O=C(Nc1cc(S(=O)(=O)N2CCOCC2)ccc1OCC(F)(F)F)c1ccc(N2CCCC2=O)cc1	-2.38% (inactive)
COC(=O)CCCC1=CC2=CC(=O)C(C)(OC(=O)c3cccs3)C(=O)C2=CN1CC(C)C (stereo not given)	8.79% (inactive)
Cc1ccc(S(=O)(=O)Nc2nc3ccccc3nc2N2CCc3ccccc3C2)cc1	6.46% (inactive)
O=c1[nH]c(N2CCOCC2)nc2ccccc12	3.04% (inactive)
COc1ccc(C(=O)N(Cc2ccccc2)c2ccc(C)cc2)cc1S(=O)(=O)N1CCOCC1	5.85% (inactive)
Cc1nn(Cc2ccccc2)c(C)c1CNC(=O)c1ccc(F)c(S(=O)(=O)N2CCOCC2)c1	114% (active)
CCOC(=O)c1sc2nc(C)nc(SCC(N)=O)c2c1C	3.97% (inactive)
